Bioassay records deposited in PubChem BioAssay by Broad Institute.
Most compounds without a hit are left out; they make up all but 0.46% or so of the library.
PDI inh – PDI (human) enzyme inhibition | inhibition, % at 10 µM | 350,000 compounds, 0.052% hits | P07237 | PDI insulin aggregation turbidity, A650, 90 min;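 active means mean inhibition across replicates of 30% or more, whatever share of single replicates reach that level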
PGC1a acetyl inh – modulators of PGC1a acetylation | 350,000 compounds, 0.17% hits | U2OS PGC1a acetylation, AlphaScreen anti-acetyl-lysine; with virally co-expressed GCN5 acetyltransferase | AID 651687 | inhibition, % at 15.6 µM;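 active means every replicate shows inhibition of at least 40%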;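 further: 0% = neutral control wells and 100% = positive control wells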
ERp5 block – blocks human ERp5 reductase activity on insulin; Q15084; ERp5 insulin aggregation, absorbance 650 nm, 90 min; inhibition, % at 9.99 µM; 350,000 compounds, 0.05% hits;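 active means mean replicate inhibition above about 25%, with every replicate also reaching it, limit read from the data, passing the limit was not always enough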
ERAP1 HTS inh – blocks human ERAP1 aminopeptidase activity; Q9NZ08; recombinant ERAP1, Leu-AMC fluorescence, 60 min; inhibition, % at 10.7 µM; 340,000 compounds, 0.15% hits; AID 652197;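 active means mean replicate inhibition of at least 30%, or all replicates individually reaching that 30% level; inactive means mean below 30% and not every replicate reaching it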;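 further: 0% = neutral control wells and 100% = L-leucinethiol positive control wells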
PglD inh – blocks C. jejuni PglD acetyltransferase activity. inhibition, % at 12.5 µM. 360,000 compounds, 0.098% hits. AID 602405. purified PglD enzyme, DTNB colorimetric CoA detection; in the data active means inhibition above about 16%, passing the limit was not always enough
CaV13 FRET inh – Disruptors of the CACNA1D IQ motif to Ca2+-dependent inactivation inhibitor domain association, primary screening, Förster resonance energy transfer in intact living …; HEK cells, CFP/YFP FRET ICDI-IQ, plate reader, 10 min; percent FRET-ratio fall versus neutral wells; inhibition, % at 12.3 µM; 340,000 compounds, 0.098% hits;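 active means mean replicate inhibition of at least 30% and at least 1% of replicates passing that level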;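 further: 0% = median of the neutral control wells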
The depositor's hits bear a star; i = inactive; x = no result given; + = active, no number.

SMILES | PDI inh | PGC1a acetyl inh | ERp5 block | ERAP1 HTS inh | PglD inh | CaV13 FRET inh
O=c1oc2cc(O)ccc2cc1S(=O)(=O)c1ccccc1 | 0.7 | -7.6 | -8.3 | i | -5.1 | 31.3*
COCC(=O)N(C)C[C@H]1Oc2cc(C#CC(C)(C)O)ccc2S(=O)(=O)N([C@@H](C)CO)C[C@@H]1C | x | -4.7 | 47.2* | 1.1 | -5.6 | x
Cc1cc2cc(CNC(=O)c3ccco3)ccc2n1C | x | x | -3.6 | 4.0 | 4.0 | 55.7*
COC(=O)C1=CN(Cc2ccc(OC)c(OC)c2)C=C(C(=O)OC)C1c1cccc(O)c1 | 1.4 | 74.2* | -3.4 | -145.9 | -2.0 | -1.3
O=C(Nc1ccccc1C(=O)N1CCOCC1)C1CC(=O)N(c2ccc(F)cc2)C1 (stereo not given) | 24.8 | -4.6 | -8.1 | -1.8 | -11.7 | -9.2
CN(C)CCCNCCCCNC(=O)/C=N/O | 15.4 | -1.2 | x | x | -1.0 | -5.2
C[C@H](NC(=O)[C@H]1N[C@H]2c3ccc(-c4cccnc4)c(=O)n3C[C@H]2[C@@H]1CO)c1ccccc1 | x | x | -5.1 | 1.5 | 2.6 | x
CCc1nnc(N/N=C/c2ccccc2Cl)n1N | -10.3 | 72.1* | x | x | -2.5 | x
CO[C@@H]1CN(C)C(=O)c2ccc(NS(=O)(=O)c3ccccc3C)cc2OC[C@@H](C)NC[C@H]1C | x | 2.4 | -3.2 | -0.3 | 0.2 | x
O=S(=O)([O-])CCC[n+]1ccc(Oc2ccccc2)cc1 | 3.5 | 0.4 | 4.8 | 49.9* | -5.0 | -19.2
C[C@H](CO)N1C[C@H](C)[C@@H](CN(C)Cc2ccc(-c3ccccc3)cc2)Oc2ccc(NS(=O)(=O)c3ccccc3)cc2CC1=O | x | -6.3 | 0.9 | -1.8 | -2.5 | x
C[C@@H]1CN([C@@H](C)CO)C(=O)Cc2cc(NC(=O)Cc3ccccc3)ccc2O[C@@H]1CN(C)C(=O)Nc1ccc(C(F)(F)F)cc1 | x | -5.7 | 36.6* | -1.8 | 0.5 | x
Cc1cc(C)cc(OCC(=O)Nc2ccccc2C(=O)N2CCOCC2)c1 | 37.2* | 6.8 | 0.8 | -1.2 | -4.1 | x
N#Cc1cccc(C#N)c1NCC1CCCO1 (stereo not given) | 7.1 | 43.0* | -2.9 | 5.1 | 5.5 | -18.9
CC(=O)N1[C@@H]2c3ccc(/C=C/c4ccccc4)c(=O)n3C[C@H]1[C@H](CO)[C@H]2C(=O)N1CCOCC1 | x | 8.6 | -0.4 | 88.1* | x | x
CCN1C(C#N)=C(C#N)N=C(C)CC1(C)C | -0.8 | 109.3* | -3.7 | 4.4 | x | -6.1
COc1ccc(C2c3ccc(O)cc3Oc3ncn(CCCO)c(=N)c32)cc1 (stereo not given) | 43.5* | 10.1 | -3.6 | -0.2 | -2.1 | -5.0
N#Cc1ccc(-c2ccc([C@H]3[C@H](CO)N4C(=O)CN(C(=O)C5CC5)C[C@@H]34)cc2)cc1 | x | -4.5 | -10.0 | 38.4* | x | x
C[C@@]12C(=O)OC(=O)[C@]1(C)C1CCC2O1 | -6.2 | 47.0* | 6.4 | 0.9 | 3.7 | -4.9
COc1ccccc1CNC(=O)c1cc2ccccc2o1 | 4.1 | 7.3 | 1.2 | 2.3 | 7.3 | -7.3
O=S(=O)(c1ccccc1)N1[C@@H]2CNC[C@H]1C2c1ccc(/C=C/c2ccccc2)cc1 (stereo not given in full) | x | 3.6 | 1.8 | 0.3 | x | x
COc1cccc(N2CCN(c3ncnc4c3[nH]c3ccc(F)cc34)CC2C)c1 (stereo not given) | -7.8 | 76.9* | x | x | 5.6 | -7.2
CN1C(=O)c2cc(NC(=O)C3CCCC3)ccc2OC[C@H]2O[C@@H](CC(=O)NCC(F)(F)F)CC[C@H]21 | x | -3.7 | 0.2 | -3.1 | 0.4 | x
C[C@@H]1CN([C@@H](C)CO)C(=O)c2cc(C#CC(C)(C)O)cnc2O[C@@H]1CN(C)C(=O)C1CCC1 | x | 4.6 | -2.7 | 0.7 | 0.0 | x
C=CCN(c1ccc(C(=O)Nc2ccc3c(c2)OCO3)cc1)S(C)(=O)=O | -8.1 | 92.7* | 1.3 | -0.7 | x | -4.0
SMILES | PDI inh | PGC1a acetyl inh | ERp5 block | ERAP1 HTS inh | PglD inh | CaV13 FRET inh
Cc1cc(C)c2c(=O)[nH]n(C3CCOC(C)(C)C3)c2n1 (stereo not given) | -2.5 | 2.0 | -7.7 | -3.9 | 0.1 | -7.4
C[C@@H]1CN([C@@H](C)CO)C(=O)c2cc(C#Cc3ccccc3F)cnc2O[C@H]1CN(C)C(=O)C1CC1 | x | 5.7 | 7.2 | 2.0 | 2.3 | x
CCCN(C)C[C@@H]1Oc2ncc(-c3ccc(OC)cc3)cc2C(=O)N([C@H](C)CO)C[C@@H]1C | x | -6.0 | -0.1 | 2.1 | -2.0 | x
CCC(=O)NC(c1cccs1)c1ccc2cccnc2c1O (stereo not given) | -4.2 | 47.4* | 2.1 | 3.9 | x | -10.8
Cc1c(CCC(=O)N[C@@H](CC(C)C)C(=O)O)c(=O)oc2cc3oc4c(c3cc12)CCCC4 | 37.6* | x | -0.9 | 2.4 | 5.3 | -18.7
CNS(=O)(=O)c1ccc2c3c(cccc13)C(=O)N2 | -6.8 | x | 5.1 | -51.8 | 2.8 | -4.3
C[C@@H](NC(=O)C[C@@H]1CC[C@H](NC(=O)C2CCOCC2)[C@H](CO)O1)c1ccccc1 | x | 2.3 | -1.9 | 3.5 | -1.3 | x
Cc1c(Cl)c(=O)n2c(=O)c(Cl)c(C)n12 | 0.2 | -3.2 | -2.1 | 1.2 | -10.0 | +
N/C(=N\OC(=O)CCCOc1ccccc1)c1ccc([N+](=O)[O-])cc1 | -1.6 | 90.1* | 1.4 | 1.7 | x | 9.5
CCC(=O)N(C)C[C@H]1Oc2cc(-c3ccc(C#N)cc3)ccc2S(=O)(=O)N([C@@H](C)CO)C[C@@H]1C | x | 5.5 | 85.4* | 0.6 | -0.5 | x
CN1CCN(Cc2nc3ccccc3c(=O)n2Cc2nc(-c3cccc([N+](=O)[O-])c3)cs2)CC1 | 14.4 | -17.8 | -1.2 | 3.0 | x | -4.3
CNCCCNC(=O)c1ccc(/C=N/O)nc1 | 0.2 | x | 2.5 | -0.2 | x | -7.2
CCOC(=O)c1c(CN(C)C)n(-c2ccc(C)cc2)c2cc(Br)c(O)cc12 | 49.3* | x | x | x | x | -8.2
CCOC(=O)C(NC(=O)c1ccccc1)(OCC1(CC)COC1)C(F)(F)F (stereo not given) | -3.1 | -6.8 | x | x | 4.0 | 41.2*
CC(=O)N1CC[C@@H]2[C@H](CO)Nc3ccc(C#Cc4cccnc4)cc3[C@@H]21 | x | -2.2 | -3.3 | 3.3 | -0.4 | x
CO[C@H](CN(C)Cc1cc(F)ccc1F)[C@H](C)CN([C@H](C)CO)S(=O)(=O)c1ccc(C)cc1 | x | -5.0 | -1.6 | -1.5 | -4.5 | x
C[N+]1(CC(=O)OCCCc2ccccc2)CCCC1 | -3.9 | x | 3.8 | 77.0* | x | -5.3
C[C@H](CO)N1C[C@H](C)[C@@H](CN(C)S(=O)(=O)c2ccc(Cl)cc2)OCCCC[C@H](C)Oc2ccc(NS(=O)(=O)c3cn(C)cn3)cc2C1=O | x | 7.0 | -0.6 | -0.2 | 2.0 | x
C[C@H](CO)N1C[C@H](C)[C@H](CN(C)CC2CCCCC2)Oc2ccc(NC(=O)Nc3ccc(F)cc3)cc2C1=O | x | x | 0.5 | -2.5 | 6.0 | x
CN1/C(=C/C(=O)c2nc(S(C)(=O)=O)ncc2Cl)C(C)(C)c2ccccc21 | -4.1 | 83.4* | x | x | x | x
C[C@H](CO)N1C[C@H](C)[C@@H](CN(C)S(=O)(=O)c2ccc(F)cc2)Oc2ccc(NC(=O)Nc3ccc(C(F)(F)F)cc3)cc2C1=O | -3.8 | 4.6 | -5.2 | -2.4 | 2.8 | -11.9
